Assay outcomes (PubChem)
PfHsp90 set2 = growth inhibition of PfHsp90-expressing yeast, primary screen, antimalarial PfHsp90 inhibitor project, S. cerevisiae, BacTiter-Glo luminescence, single point, set 2. BacTiter-Glo ATP, 48 h; yeast lacking PDR1 and PDR3 efflux regulators. inhibition, % at 9.4 µM. 0.32% of 310,000 active;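 active means every replicate shows inhibition above about 80%, whatever the replicate mean, limit read from the data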
tim10-1 inh = growth inhibitors of tim10-1 mutant yeast, primary screen, luminescence, uHTS; S. cerevisiae tim10-1 ts strain growth, BacTiter-Glo, 24 h; inhibition, % at 20 µM; 2.2% of 330,000 active; AID 463190, 2010;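 active means inhibition of at least 40%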;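 further: mutant grown at 25 °C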
tim23-1 inh = growth inhibitors of tim23-1 mutant yeast, primary screen, luminescence, uHTS. AID 463212, 2010. S. cerevisiae tim23-1 growth, BacTiter-Glo luminescence, 24 h. inhibition, % at 20 µM. 1.3% of 330,000 active;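 active means growth inhibition of the mutant yeast at or above 50%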;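 further: temperature-sensitive mutant grown at 25 °C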
SKKanGAS inh = S. pyogenes SKKanGAS growth inhibitors in kanamycin, primary screen, streptokinase expression inhibitor project, SKKanGAS strain, BacTiter-Glo luminescence. 6 h. inhibition, % at 7.5 µM. 1.3% of 300,000 active;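 active means mean replicate score, as percent of positive control median, at least 50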;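 further: strain carries kanamycin resistance gene driven by streptokinase promoter and grows in 40 µg/ml kanamycin; loss of luminescence reflects streptokinase promoter inhibition or plain growth inhibition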
ATG4B inh = ATG4B protease inhibitors, primary screen, biochemical, fluorescence, uHTS; inhibition, % at 8.33 µM; ATG4B cleavage of LC3-PLA2, NBD-HPC fluorescence, 1 h; 0.51% of 340,000 active; Cysteine protease ATG4B (Homo sapiens), Q9Y4P1; in the data active means inhibition above about 40%
Target sequence (Q9Y4P1 whole entry, looked up): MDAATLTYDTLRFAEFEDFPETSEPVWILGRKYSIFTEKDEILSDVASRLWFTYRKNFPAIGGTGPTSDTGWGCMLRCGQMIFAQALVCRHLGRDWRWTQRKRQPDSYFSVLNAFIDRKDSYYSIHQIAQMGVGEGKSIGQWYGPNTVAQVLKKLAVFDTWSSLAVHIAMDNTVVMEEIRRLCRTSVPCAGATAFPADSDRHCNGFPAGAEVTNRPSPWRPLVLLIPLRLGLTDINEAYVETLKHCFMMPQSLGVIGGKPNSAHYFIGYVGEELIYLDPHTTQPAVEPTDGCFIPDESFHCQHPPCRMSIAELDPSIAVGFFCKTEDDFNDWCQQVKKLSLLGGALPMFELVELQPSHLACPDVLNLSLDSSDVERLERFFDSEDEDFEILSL
TIM10 inh = growth inhibitors of isogenic TIM10 control yeast, primary screen, counter-screen for tim10-1 yeast inhibitor project, luminescence, uHTS | S. cerevisiae TIM10 strain growth, BacTiter-Glo luminescence, 24 h | inhibition, % at 10 µM | 1.4% of 330,000 active | AID 463195, 2010;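 active means inhibition of 40% or more at the single tested concentration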;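 further: wild-type TIM10 isogenic control strain grown at permissive 25 °C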
tim23-1 confirm = tim23-1 mutant yeast growth inhibitors, confirmation, luminescence, single concentration | shares compounds with tim23-1 inh | S. cerevisiae tim23-1 growth, BacTiter-Glo luminescence, 24 h | inhibition, % at 20 µM | 83% of 4,400 active | AID 463218, 2010;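 active means inhibition above about 39% in either of two replicate wells at 20 µM, limit read from the data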;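 further: temperature-sensitive tim23-1 mutant grown at 25 °C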
A number is an active result; - = inactive; . = no result given. Compounds with a hit are over-represented: about 4.7% of the library has one in this group of screens.

SMILES | PfHsp90 set2 | tim10-1 inh | tim23-1 inh | SKKanGAS inh | ATG4B inh | TIM10 inh | tim23-1 confirm
Cc1cc(NC(=O)C(C)SCC(=O)Nc2ccc(SC(F)F)cc2)no1 (stereo unspecified) | - | - | - | - | - | - | .
Cc1nc(Nc2ccccc2)sc1C(=O)Nc1ccccc1 | - | - | 55 | - | - | - | 53
Cc1cc(N)n2nc(-c3ccccc3)c(-c3ccccc3)c2n1 | - | - | 59 | - | - | - | 46
N#Cc1nc(-c2cccs2)oc1NCc1ccc(Cl)cc1 | - | - | 51 | - | - | - | 55
Cc1ccc(Sc2ccc(CO)cc2[N+](=O)[O-])cc1 | - | - | 52.9 | - | - | - | 52.1
COc1cc(NC(=O)c2cc(-c3ccccc3)on2)cc(OC)c1OC | - | - | - | - | - | - | .
C/C(=N\NC(=O)c1ccccc1OCCOc1ccccc1)c1ccccc1F | . | - | 53 | . | - | - | -
Cc1cc(C)c2oc(-c3cccc(N)c3)nc2c1 | - | - | 64 | - | - | - | 60
O=C(NC(=S)NCc1ccc(Cl)cc1)c1ccco1 | - | - | 51 | . | - | - | 45
Cc1ccccc1OCC(=O)N/N=C/c1cccc2cccnc12 | - | - | - | - | - | - | .
O=[N+]([O-])c1ccc(-c2ccc(/C=N/O)o2)cc1 | . | - | - | - | - | - | .
O=S(=O)(c1cccc(-c2csc(-c3ccccc3)n2)c1)N1CCOCC1 | - | - | - | - | - | - | .
Cc1ccccc1Nc1nc(N)nc(COC(=O)c2cccc(S(=O)(=O)N(C)c3ccccc3)c2)n1 | - | - | - | - | - | - | .
COc1ccc(Nc2cc(C)c3ccc(O)cc3n2)cc1 | - | - | 51 | - | - | - | -
CCOC(=O)CNC(=O)c1sc2ncnc(N3CCc4ccccc4C3)c2c1C | - | - | 51 | - | - | - | -
COC(=O)c1cc(-c2cccc([N+](=O)[O-])c2)c2c(=O)n(C)c(=O)n(C)c2n1 | - | - | - | - | - | - | .
CCOc1ccc(NS(=O)(=O)c2ccc3c(c2)N(C(C)=O)CC3)cc1 | - | - | - | - | - | - | .
COc1ccccc1C(=O)COC(=O)Cc1ccccc1F | - | - | 52.2 | . | - | - | 53.5
Cc1cccc(/C=N/NC(=O)c2ccccc2OCc2cccc(Br)c2)n1 | - | - | 51 | 61 | - | - | 55
Cc1cc(C(=O)OCC(=O)Nc2cccc(S(N)(=O)=O)c2)c2ccccc2n1 | - | - | - | . | - | - | .
CCc1ccc(C2CC(=O)NC(SCC(=O)OC(C)C)=C2C#N)cc1 (stereo unspecified) | - | - | 55 | - | - | - | 57
COc1ccc2cc3cc(C(=O)N4CCN(c5ccccc5)CC4)oc3nc2c1 | . | - | - | - | - | - | .
O=C(Cc1n[nH]c(=O)c2ccccc12)OCC(=O)c1ccccc1 | - | - | - | . | - | - | .
Cc1ccc(Nc2nc(Cl)c(C=O)s2)cc1Cl | - | - | 67 | - | - | - | 71
CCOC(=O)C1Nc2ccc(Br)cc2C2C=CCC12 (stereo unspecified) | - | - | - | - | - | - | .
SMILES | PfHsp90 set2 | tim10-1 inh | tim23-1 inh | SKKanGAS inh | ATG4B inh | TIM10 inh | tim23-1 confirm
Cc1cccc(OCc2nnc(SCCC(=O)O)n2-c2ccccc2)c1 | - | - | - | - | - | - | .
Cc1nc2ccc(Br)cn2c1C(=O)N/N=C\c1ccccc1[N+](=O)[O-] | - | - | - | - | - | - | .
COc1cc2sc3cc(NCCCN4CCOCC4)ccc3c(=O)c2cc1OC | - | - | - | . | - | - | .
COc1ccc(N=C2S/C(=C\c3ccc(Cl)c([N+](=O)[O-])c3)C(=O)N2CCN(C)C)cc1 | - | - | 60.4 | - | - | - | -
O=C(NC(=S)NCc1ccccc1)C1CCCCC1 | - | - | 55 | - | - | - | -
CC(C)c1nc(NCCO)c(C#N)c2c1CCCC2 | - | - | 54 | - | - | - | 39
COc1cccc2sc3cc(NCc4ccc(C)o4)ccc3c(=O)c12 | - | - | 68 | . | - | - | 66
Cc1ccc2nc(N/N=C\c3ccc([N+](=O)[O-])o3)nc(-c3ccccc3)c2c1 | - | - | 67 | 100 | - | - | -
O=[N+]([O-])c1ccc2[nH]nc(-c3ccccc3)c2c1 | - | - | 59 | - | - | - | -
Nc1ccc2nc(SCc3cccc(F)c3)sc2c1 | - | - | 57 | - | - | - | 46
CCN1CCN(c2cc(C)c3cc(NC(=O)c4ccc(OC)c(OC)c4)ccc3n2)CC1 | - | - | - | - | - | - | .
CCCCNC(=S)N/N=C/c1cc(C)ccc1C | - | - | 53 | - | - | - | 42
CC1(C)CC(=O)C=C(c2ccc3[nH]ccc3c2)C1 | - | - | 54 | - | - | - | -
O=C(N/N=C/c1ccc([N+](=O)[O-])o1)c1cc2c(ccc3ccccc32)o1 | - | . | . | . | - | . | .
O=C(Cc1ccc(Cl)cc1)N1CCOCC1 | - | - | - | - | - | - | .
S=C1CCC(c2ccc(Cl)cc2)=NN1c1ccccc1 | - | - | 50 | - | - | - | -
CC(C)CCN1C(=O)c2cccc3c(N)ccc(c23)C1=O | - | - | 65 | - | - | - | 47
C[C@]12CC[C@@H]3c4ccc(O)cc4CC[C@H]3[C@@H]1CCC2=O | - | - | - | - | - | - | .
CCc1nc2ccccc2c(=O)n1NC(=O)c1c(O)c2ccccc2n(CC)c1=O | . | - | - | - | - | - | .
O=C(COc1ccc(Cl)cc1)NCCCNC(=O)c1ccccn1 | - | - | - | - | - | - | .
C/C(=N/NC(=O)c1cc2ccccc2cc1O)c1ccco1 | - | - | - | - | - | - | .
CCOc1ccc(N2CC(C(=O)NCCc3c[nH]c4ccc(C)cc34)CC2=O)cc1 (stereo unspecified) | - | - | - | - | - | - | .
COc1ccc(C2/C=C\CN(C(=O)c3ccccc3)CC(=O)N2Cc2cccc(F)c2)cc1 (stereo unspecified) | - | - | 59 | . | - | - | 42
Nc1cccc(-c2nc3ccc(C(=O)c4ccccc4)cc3[nH]2)c1 | - | - | 54.6 | - | - | - | 55.8
CC(C)Cc1ccc(C(C)C(N)=Nc2ccc(O)cc2)cc1 (stereo unspecified) | - | - | - | - | - | - | .
COc1ccccc1CN1CCc2c([nH]c3ccccc23)C1 | - | - | - | - | - | - | .
COC1C=COC2(C)Oc3c(C)c(O)c4c(O)c(c(CN5CCN(C)CC5)c(O)c4c3C2=O)NC(=O)C(C)=CC=CC(C)C(O)C(C)C(O)C(C)C(OC(C)=O)C1C (stereo unspecified) | - | . | . | . | - | . | .
CC(C)c1nc(SCc2ccccn2)c2c(=O)n(C)c(=O)n(C)c2n1 | - | - | 50.3 | - | - | - | 48.5
CC(=O)N1CCc2cc(S(=O)(=O)CCC(=O)N3CCN(c4ccccc4)CC3)ccc21 | - | - | - | - | - | - | .
Cn1c(=O)c(C(=O)Nc2ccccn2)c(O)c2ccccc21 | . | - | 57 | - | - | - | 58
